Compounds without any hit were thinned out: in the full panel of roughly 83,000, 20% have a hit.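 The test compound was applied at a single concentration to cells in 96-well plates for 48 hours, and percent growth was recorded.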 Values without a mark were called inactive. The source made the active and inactive calls. Rule for the calls: active = growth percent below 10; inactive = the rest.

Test in all cases: NCI-60 one-dose screen, 48 h (100 = growth as untreated, 0 = no growth, -100 = all killed)
What all share (settings): 10 µM unless noted

For test [1], the system named is SK-MEL-2 melanoma.
Test [2] concerns EKVX NSCLC.
Test [3] concerns SN12C renal.
Test [4] has as its system UO-31 renal.
Test [5] relates to TK-10 renal.
For test [6], the system named is ACHN renal.
Test [7] deals with CAKI-1 renal.
The test system of test [8] is A498 renal.
For test [9], the system named is CCRF-CEM leukemia.
Test [10] relates to MOLT-4 leukemia.

Turning to `COC(=O)N1CC(Oc2ccccn2)C2CC1c1ccccc1O2` (centres undefined), the growth in [1] was 116%; in test [2], 104%; in test [3] it was 93%; in [4] it was 88.6%; in test [5], 98.2%; in [6] it was 95.7%. Further, the growth is 93.3% in [7], 83.4% in [8], 87.8% in test [9] and 94.5% in test [10].
For the compound `CSC1=Nc2c(c(C)c(-c3ccccc3)n2CCCC(=O)O)C2=NC(=O)C[C@H](C)N12`, the growth in test [1] was 107%; in test [2], 92.8%; in test [3], 122%; in test [4], 88.6%; in [5] it was 118%; in test [6], 121%. For the same compound, the growth is 103% in test [7], 128% in test [8], 98.4% in test [9] and 104% in [10].
As to `C=C(C)[C@@H]1CCC[C@]2(C(=O)O)CC[C@]3(C)[C@@H](CC[C@@H]4[C@@]5(C)C/C(=C/c6ccncc6)C(=O)C(C)(C)[C@@H]5CC[C@]43C)[C@@H]12`, the growth is 48.3% in test [1]; 24.9% in test [2]; 25.7% in test [3]; 19.7% in test [4]; 52.2% in test [5]; 26.8% in [6]. The growth was 31.4% in [7], 57.7% in test [8], 0.771% (active) in test [9] and 6.38% (active) in test [10].
With `Cc1ccc(-c2csc(N(C(=O)N3CCN(c4cc5c(cc4F)c(=O)c(C(=O)O)cn5C4CC4)CC3)c3ccccc3)n2)cc1`, the growth in test [1] was -4.42% (active); in test [2] it was 20.9%; in test [3], 9.07% (active); in test [4] it was 7.46% (active); in test [5] it was 20.6%; in test [6], 5.63% (active). The growth in test [7] is 2.42% (active); in test [8], 7.58% (active); in [9], 21%; in test [10], 16.6%.
Regarding `CN1CCN(CC(=O)Nc2ccc3ncnc(Nc4ccc(Oc5cccc(C(F)(F)F)c5)c(Cl)c4)c3c2)CC1`, the growth in test [1] was -15.5% (active); in [2], 31.1%; in test [3], 51.3%; in test [4] it was 21.7%; in test [5], 41.6%; in test [6], -63.2% (active). For the same compound, the growth in test [7] was -18.7% (active); in test [8] it was 36.3%; in [9], 6.92% (active); in test [10] it was -7.18% (active).
As to `CCNC(=O)Oc1ccc(/C(=C(/C)Cc2ccc(OC)cc2)c2ccc(OCCN3CCCCC3)cc2)cc1`, the growth was 92.3% in [1]; 79.8% in test [2]; 71.4% in [3]; 50.5% in [4]; 82.6% in test [5]; 94.8% in [6]. Also, the growth in test [7] is 90%; in test [8] it was 90.8%; in test [9], 36.5%; in test [10], 31.4%.
On to `CCCCCCCCCCCCCOC(=O)c1c(C)[nH]c(/C=C2\N=C(c3ccc[nH]3)C=C2OC)c1C`, for which the growth was -42.1% (active) in test [1]; 52.3% in [2]; 40.7% in test [3]; -54.4% (active) in test [4]; 34.4% in [5]; 8.11% (active) in test [6]. Also, the growth is -7.49% (active) in [7], 10.3% in test [8], 17.8% in test [9] and 22.8% in [10].
For the compound `CCN1CCN(CC(=O)Nc2nc3ccc(NCc4ccc(F)cc4)cc3s2)CC1`, the growth in test [1] is 106%; in test [2], 86.6%; in test [3] it was 88.5%; in [4] it was 75.6%; in [5] it was 105%; in test [6] it was 94.7%. Also, the growth in test [7] is 89.9%; in test [8], 95.2%; in test [9], 87%; in test [10], 84.8%.
Consider `COCCn1cc(-c2csc(-c3c[nH]c4ccc(Br)cc34)n2)c2cccnc21`, for which the growth in [1] is 35.9%; in test [2], 36.9%; in [3], 51.2%; in test [4], 27.8%; in test [5], 36.6%; in test [6], 27.2%. The growth in [7] was 49.4%; in test [8], 26.7%; in [9] it was 14%; in [10], 8.87% (active).
On to `CC(C)CCN(CCC(C)C)CC(O)c1cc2c(c3ccccc13)CCCC2` (centres undefined), for which the growth in test [1] is 76.4%; in [2], 73%; in test [3], 68.6%; in test [4], 48.7%; in test [5], 102%; in test [6] it was 52.4%. The growth in test [7] was 77.2%; in [8] it was 52.5%; in [9], 65.6%; in test [10], 55.6%.
As to `Nc1ccc(-c2csc(-n3[nH]c(=O)ccc3=O)n2)cc1`, the growth is 109% in test [1]; 88.4% in [2]; 103% in test [3]; 84.1% in [4]; 120% in test [5]; 99.5% in [6]. For the same compound, the growth in test [7] is 94%; in test [8], 103%; in [9], 96.4%; in [10], 87.6%.
In the case of `COc1ccc(-c2nc3c(N)c(CO)cnc3s2)cc1`, the growth in test [1] is 105%; in test [2] it was 48.4%; in test [3], 108%; in test [4], 84.6%; in test [5] it was 91.9%; in test [6] it was 93.4%. Also, the growth was 88.7% in [7], -19.1% (active) in [8], 103% in test [9] and 91.1% in test [10].
Turning to `COc1cc(/C=N/Nc2ccc(Br)cc2)cc(OC)c1OC`, the growth is 73% in test [1]; 63.9% in test [2]; 69.7% in test [3]; 35% in test [4]; 97.2% in [5]; 31.6% in [6]. Besides, the growth in [7] was 10.2%; in test [8] it was 60%; in test [9] it was 31.1%; in test [10], 44.1%.
As to `COc1cc(OC)c(/C=C/C(=O)c2c(O)cc(OC)c(C3CCN(C)CC3)c2OC)c(OC)c1`, the growth in test [1] was -57.8% (active); in [2] it was 22.9%; in test [3], 4.89% (active); in [4] it was -76.2% (active); in test [5] it was -82.5% (active); in [6], -98.3% (active). For the same compound, the growth in test [7] was -62.8% (active); in test [8], 17.8%; in test [9], -19.3% (active); in test [10] it was -34.4% (active).
As for `O=C1/C(=C/c2ccc(F)cc2)CN(C(=O)C(Cl)Cl)C/C1=C\c1ccc(F)cc1`, the growth in [1] was -16% (active); in test [2] it was -17.9% (active); in test [3] it was -72.5% (active); in test [4] it was -83.4% (active); in test [5], -59.8% (active); in [6] it was -98.3% (active). For the same compound, the growth is -55.4% (active) in [7], -84.3% (active) in [8], 2.43% (active) in test [9] and -18.2% (active) in test [10].
With `CC(C)=CCNc1ncnc2c1ncn2C1OC(CO)C(O)C1O` (centres undefined), the growth in [1] was -33.2% [1 mM] (active); in [2], 41.1% [1 mM]; in [3], -2.66% [1 mM] (active); in test [4] it was -72.4% [1 mM] (active); in test [5], -10.5% [1 mM] (active); in [6] it was 2.42% [1 mM] (active). In addition, the growth is -36.9% [1 mM] (active) in [7], -54.2% [1 mM] (active) in test [8], -56.6% [1 mM] (active) in test [9] and -26.6% [1 mM] (active) in test [10].
Regarding `O=C(Nc1ccc(Br)cc1)C1=NCCCCN1`, the growth in test [1] is 103%; in [2], 86.1%; in test [3], 94.7%; in test [4], 67.6%; in test [5], 93.4%; in test [6], 64.1%. Moreover, the growth in test [7] is 52.4%; in test [8] it was 95.7%; in [9], 84.5%; in [10] it was 96.5%.
For `CCCCNC(=O)Oc1ccc(/C(=C(/C)Cc2ccc(OC)cc2)c2ccc(OCCN3CCCCC3)cc2)cc1`, the growth in test [1] is 113%; in test [2], 76.3%; in [3], 73.9%; in test [4], 51%; in test [5], 84.4%; in test [6] it was 91.3%. The growth in [7] was 83.6%; in test [8], 96.3%; in test [9], 42.8%; in test [10], 33.6%.
Turning to `COc1ccc(CCN(CC(=O)N(CC(N)=O)C2CCC[C@@H]2OCc2ccccc2)C(=O)CN(C(=O)CN(CCc2ccc(Cl)cc2)C(=O)CN(C(=O)CN(C)Cc2ccccc2F)[C@H](C)C2CCCCC2)[C@H](C)C2CCCCC2)cc1OC` (some centres undefined), the growth in [1] was 1.88% (active); in test [2], 30.8%; in test [3] it was 35.3%; in test [4] it was 37.3%; in [5], 15.6%; in [6], 28.8%. The growth in test [7] was 94.7%; in [8] it was 32%; in [9], 7.58% (active); in test [10] it was -37% (active).
As to `COc1cc(NC(=O)c2cncnc2Nc2ccc3c(ccn3Cc3ccccn3)c2)cc(OC)c1`, the growth in test [1] is 45%; in test [2] it was 68.4%; in test [3], 56.2%; in test [4] it was 46%; in test [5], 73.3%; in [6], 66.5%. Also, the growth in test [7] is 44.2%; in test [8] it was -12.5% (active); in test [9] it was 22.3%; in test [10], 24.9%.
As for `Cc1cccc[n+]1C1c2ccccc2-c2ccccc21`, the growth in test [1] was 90.2%; in test [2], 93.8%; in test [3], 94.2%; in test [4], 90.7%; in test [5] it was 89.5%; in test [6], 107%. Also, the growth was 100% in [7], 82.9% in [8], 78.5% in [9] and 98.3% in test [10].
Turning to `Cc1ccc(-c2nc3nc(-c4ccccc4)nc(N4CCCN(S(C)(=O)=O)CC4)c3o2)cc1`, the growth in [1] is 86.2%; in [2], 93.7%; in test [3], 71.8%; in test [4], 59.3%; in test [5], 66.9%; in test [6], 46.1%. In addition, the growth is 63.4% in test [7], 94.3% in test [8], 63.9% in test [9] and 56.3% in test [10].
As to `CC1(C)CC(=O)c2c(nn(-c3ccc(Br)cc3)c2-c2cn(-c3ccccc3)nc2-c2cccnc2)C1`, the growth is 98.1% in test [1]; 92.5% in test [2]; 92.7% in test [3]; 65.4% in test [4]; 140% in test [5]; 93.4% in [6]. Besides, the growth is 66.5% in [7], 98.5% in test [8], 94.4% in [9] and 81.5% in [10].
As for `COc1ccc(/C=C(/c2ccccc2)[N+](=O)[O-])c(OC)c1`, the growth was -6.4% (active) in [1]; 36.2% in test [2]; -20.5% (active) in [3]; -97.6% (active) in test [4]; -26% (active) in [5]; -72.4% (active) in [6]. Besides, the growth in test [7] was -25.5% (active); in [8], 51.5%; in test [9], 7.93% (active); in test [10], 6.93% (active).
`CCOC(=O)c1c(C)nc2ccccc2c1/C=C/c1cccs1`: the growth is 63.6% in test [1]; 67.6% in [2]; 78.4% in test [3]; 63.6% in test [4]; 90.2% in [5]; 63% in [7]. Moreover, the growth in test [8] is 84.5%; in [9], 76.4%; in test [10] it was 49.4%.

The values above are taken from PubChem BioAssay (NCI).
